Inconclusive results are not listed. Active and inactive are the calls of the source. Unless noted, calls follow the shape of the dose curve; as a rule, active = well fitted curve in the direction sought with a large enough effect in the repeat runs; inconclusive = weak or mixed curves; inactive = no such curve, though single readings can be large; an effect the other way counts as inactive or inconclusive.
Key:
[1] = qHTS assay to identify small molecule agonists of the sonic hedgehog signaling (Shh) pathway (AID 1259368; calls by dose curve; also: series mostly up to about 92 µM; nearly all actives have a fitted effect of over 15% in size)
Summary of the method: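 NIH/3T3-derived 3T3Gli1-Luc cells carrying a stably integrated Gli1 response element–firefly luciferase reporter were plated, left 4 hr at 37 C, then given compounds in DMSO for 24 hr. Luminescence was read 30 min after adding luciferase reagent.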

[2] = qHTS assay to identify small molecule antagonists of the sonic hedgehog signaling (Shh) pathway (AID 1259369; calls by dose curve; also: nearly all actives have a fitted effect of over 45% in size)
Summary of the method: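 NIH/3T3-derived 3T3Gli1-Luc cells with stably integrated Gli1-Luc reporter were preincubated 4hr at 37 C, then given compounds in DMSO plus Shh conditioned medium and incubated 24hr. Firefly luciferase luminescence read after 30min reagent at room temperature.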

[3] = molecular target: Estrogen receptor beta (Homo sapiens) (UniProt Q92731); test: qHTS assay to identify small molecule agonists of the estrogen receptor beta (ER-beta) signaling pathway (AID 1259377; active = well fitted activation curve with a large enough effect in the signal ratio in the repeat runs, not every such curve was filed as active; the % refers to the signal ratio)
Summary of the method: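 qHTS in ER-beta-UAS-bla HEK293T cells: 6 hr settling, then 16 hr compound at 37C, then LiveBLAzer substrate 2 h at RT before fluorescence reading.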

[4] = molecular target: Estrogen receptor beta (Homo sapiens) (UniProt Q92731); test: qHTS assay to identify small molecule antagonists of the estrogen receptor beta (ER-beta) signaling pathway (AID 1259378; active = well fitted inhibition curve with a large enough effect in the signal ratio in the repeat runs, not every such curve was filed as active; the % refers to the signal ratio)
Summary of the method: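 ER-beta-UAS-bla HEK293T (GripTite) cells in 2% charcoal-stripped FBS medium were preincubated 6 hr at 37C, dosed with compound, then stimulated with 1 nM E2 (final) for 16 hr; beta-lactamase reporter read by B/G FRET fluorescence after 2 hr substrate loading.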

[5] = qHTS assay to identify small molecule agonists of the androgen receptor (AR) signaling pathway in the presence of an antagonist - cell viability counter screen (AID 1259379); also: series mostly up to about 92 µM; nearly all actives have a fitted effect of over 25% in size
Summary of the method: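 MDA-kb2 human breast carcinoma cells (stable MMTV-luciferase, AR/GR responsive) were seeded 3,000 cells/well, pre-incubated 5 hr at 37C without CO2, then given 3.0uM nilutamide and compounds at 15 concentrations for 16 hr. Viability was read by CellTiter-Fluor fluorescence.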

[6] = qHTS assay to identify small molecule agonists of the estrogen receptor beta (ER-beta) signaling pathway - cell viability counter screen (AID 1259380); also: nearly all actives have a fitted effect of over 30% in size
Summary of the method: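 ER-beta-UAS-bla HEK293T cells in medium with 2% charcoal-stripped FBS were preincubated 6 hr at 37C, dosed with compound in DMSO for 16 hr, then after the bla read, CellTiter-Glo was added for 30 min at room temperature; luminescence recorded.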

[7] = qHTS assay to identify small molecule antagonists of the estrogen receptor beta (ER-beta) signaling pathway - cell viability counter screen (AID 1259382); also: series mostly up to about 92 µM; nearly all actives have a fitted effect of over 55% in size
Summary of the method: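 ER-beta-UAS-bla HEK293T cells (2,000/well, 2% charcoal-stripped FBS) were pre-incubated 6 hr at 37C, then given compound plus 1nM final 17-beta-estradiol for 16 hr. Viability was read in the same wells by CellTiter-Glo luminescence after 30 min at room temperature.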

[8] = qHTS assay to identify small molecule agonists or antagonists of the thyroid stimulating hormone receptor (TSHR) signaling pathway - wild type cell line counter screen (AID 1259384; calls by dose curve)
Summary of the method: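 Wild-type HEK293 cells were plated 18 h at 37 C/5% CO2, pin-dosed with compound plus Ro20-1724 medium, held 30 min at room temperature, then given cAMP-d2 and anti-cAMP-cryptate; fluorescence was read after 1 h. Fifteen concentrations, triplicate.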

[9] = molecular target: Thyrotropin receptor (Homo sapiens) (UniProt P16473); test: qHTS assay to identify small molecule antagonists of the thyroid stimulating hormone receptor (TSHR) signaling pathway (AID 1259385; calls by dose curve; also: nearly all actives have a fitted effect of over 20% in size)
Summary of the method: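 TSHR-HEK293 cells were plated and held 18 h at 37C/5% CO2, then given compound plus Ro20-1724 and stimulated with TSH at 1.5 ng/mL final. After 30 min at room temperature, cAMP was detected with cAMP-d2/anti-cAMP-cryptate (1 h) by fluorescence.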

[10] = qHTS assay to identify small molecule agonists of the estrogen receptor alpha (ER-alpha) signaling pathway in the presence of an antagonist - cell viability counter screen (AID 1259386);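 also: series mostly up to about 92 µM; cells exposed to compounds for 22 h at 37 °C before the viability read; nearly all actives have a fitted effect of over 30% in size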
Summary of the method: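 VM7Luc4E2 cells (endogenous full-length ER-alpha, 4×ERE-luciferase) were held 5 days in phenol red-free medium with 10% charcoal-stripped FBS, plated, then given 10.0nM ICI-182,780 and compounds at 15 concentrations for 22hr at 37C; viability read by CellTiter-Fluor fluorescence.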

[11] = molecular target: Progesterone receptor (Homo sapiens) (UniProt P06401); test: qHTS assay to identify small molecule agonists of the progesterone receptor (PR) signaling pathway (AID 1346784; calls by dose curve; also: nearly all actives have a fitted effect of over 30% in size)
Summary of the method: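 Fluorescence from LiveBLAzer B/G FRET substrate cleavage (2 hr, RT) reported PR activation in PR-UAS-bla HEK 293T cells treated 16 hr at 37C/5% CO2 with compounds; medium contained 2% charcoal-stripped FBS.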

[12] = molecular target: Progesterone receptor (Homo sapiens) (UniProt P06401); test: qHTS assay to identify small molecule antagonists of the progesterone receptor (PR) signaling pathway (AID 1346795; active = well fitted inhibition curve with a large enough effect in the signal ratio in the repeat runs, not every such curve was filed as active; the % refers to the signal ratio)
Summary of the method: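 Fluorescence intensity measured 2 hr after adding beta-lactamase FRET substrate to PR-UAS-bla HEK293T cells that had been co-treated 16 hr with compound and 1 nM R5020 (final concentration) in 2% charcoal-stripped FBS.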

[13] = qHTS assay to identify small molecule antagonists of the progesterone receptor (PR) signaling pathway - cell viability counter screen (AID 1346798); also: series mostly up to about 92 µM; nearly all actives have a fitted effect of over 50% in size
Summary of the method: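 CellTiter-Glo luminescence; PR-UAS-bla HEK293T, 3,000 cells/well; compound + R5020, 16 hr, 37C/5% CO2; 30 min RT before read.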

[14] = qHTS assay to identify small molecule agonists of the progesterone receptor (PR) signaling pathway - cell viability counter screen (AID 1346799; calls by dose curve; also: nearly all actives have a fitted effect of over 45% in size)
Summary of the method: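 In parallel with the beta-lactamase readout, cytotoxicity toward PR-UAS-bla HEK293T cells was measured by CellTiter-Glo luminescence following 16 hr compound incubation in 2% charcoal-stripped FBS medium.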

[15] = qHTS assay to identify small molecule antagonists of the TGF-beta/Smad signaling pathway - cell viability counter screen (AID 1346824); also: nearly all actives have a fitted effect of over 50% in size
Summary of the method: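 SBE-bla HEK 293T cells were plated overnight at 37 C, then given compounds in DMSO plus TGF-beta1 (added as 0.25 ng/mL solution) for 5 hr. After the bla read, CellTiter-Glo was added to the same wells and luminescence read after 30 min at room temperature.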

[16] = qHTS assay to identify small molecule agonists of the TGF-beta/Smad signaling pathway - cell viability counter screen (AID 1346829); also: top concentration of the series differs between compounds; nearly all actives have a fitted effect of over 45% in size
Summary of the method: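 HEK 293T SBE-bla line, 5 hr compound exposure at 37 C, multiplexed CellTiter-Glo viability read by luminescence.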

[17] = qHTS assay to identify small molecule agonists of the TGF-beta/Smad signaling pathway (AID 1346859; active = well fitted activation curve with a large enough effect in the signal ratio in the repeat runs, not every such curve was filed as active; the % refers to the signal ratio; also: series mostly up to about 77 µM)
Summary of the method: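 After overnight seeding, SBE-bla HEK 293T cells are dosed with compounds in DMSO and kept 5 hr at 37 C, 5% CO2. LiveBLAzer-type FRET substrate is then applied for 2 hr at room temperature.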

[18] = molecular target: Thyrotropin-releasing hormone receptor (Homo sapiens) (UniProt P34981); test: qHTS assay to identify small molecule antagonists of the thyrotropin-releasing hormone receptor (TRHR) signaling pathway (AID 1346877; active = well fitted inhibition curve with a large enough effect in the repeat runs, not every such curve was filed as active; also: series mostly up to about 51 µM)
Summary of the method: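 TRHR-expressing HEK293 cells were seeded, cultured 18 h at 37 °C, then loaded with calcium dye for 2 h. Compounds were pre-incubated 5 min at room temperature before 1 nM TRH (final) was added, and kinetic fluorescence was recorded for 3 min.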

[19] = molecular target: Estrogen receptor (Homo sapiens) (UniProt P03372); test: qHTS assay to identify small molecule agonists of the estrogen receptor alpha (ER-alpha) signaling pathway in the presence of an antagonist (AID 1259383; calls by dose curve; also: top concentration of the series differs between compounds; nearly all actives have a fitted effect of over 15% in size)
Summary of the method: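 VM7Luc4E2 cells (endogenous full-length ER-alpha, 4×ERE-luciferase) were precultured 5 days in phenol red-free medium with 10% charcoal-stripped FBS, given 10.0nM ICI-182,780 (final), then treated with compounds at 15 concentrations for 22hr at 37C; luminescence read with ONE-Glo.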

[20] = molecular target: Androgen receptor (Homo sapiens) (UniProt P10275); test: qHTS assay to identify small molecule agonists of the androgen receptor (AR) signaling pathway in the presence of an antagonist (AID 1259381; calls by dose curve; also: nearly all actives have a fitted effect of over 15% in size)
Summary of the method: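 MDA-kb2 human breast carcinoma cells carrying an MMTV-luciferase reporter (AR- and GR-responsive) were treated with compounds at 15 concentrations plus 3.0uM final nilutamide for 16hr at 37C without CO2; luminescence was read after ONE-Glo addition.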
% is scaled to controls: 0 for no effect and ±100 for the full control effect.

Chain of Thyrotropin receptor (Homo sapiens) (P16473 whole entry, looked up): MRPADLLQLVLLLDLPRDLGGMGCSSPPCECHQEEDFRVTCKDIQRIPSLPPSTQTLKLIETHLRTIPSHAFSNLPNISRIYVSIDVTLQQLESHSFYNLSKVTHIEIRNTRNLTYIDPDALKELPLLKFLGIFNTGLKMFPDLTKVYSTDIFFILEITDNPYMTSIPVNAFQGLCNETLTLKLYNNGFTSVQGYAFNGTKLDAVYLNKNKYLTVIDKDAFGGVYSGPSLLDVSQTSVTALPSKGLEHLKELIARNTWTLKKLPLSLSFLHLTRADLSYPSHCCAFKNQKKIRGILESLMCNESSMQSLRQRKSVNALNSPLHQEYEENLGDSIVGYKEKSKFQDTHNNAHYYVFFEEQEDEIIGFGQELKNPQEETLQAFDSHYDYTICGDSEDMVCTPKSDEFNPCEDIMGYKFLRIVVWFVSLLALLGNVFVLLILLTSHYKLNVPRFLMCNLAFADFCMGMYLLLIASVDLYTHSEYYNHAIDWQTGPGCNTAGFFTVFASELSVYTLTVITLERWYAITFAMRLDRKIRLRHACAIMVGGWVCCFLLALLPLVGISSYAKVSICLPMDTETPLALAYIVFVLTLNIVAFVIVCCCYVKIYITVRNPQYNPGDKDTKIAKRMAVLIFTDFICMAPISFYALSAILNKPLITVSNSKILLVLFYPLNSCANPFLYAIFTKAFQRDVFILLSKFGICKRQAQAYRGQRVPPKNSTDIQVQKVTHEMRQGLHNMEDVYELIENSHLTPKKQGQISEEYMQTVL
Chain of Estrogen receptor beta (Homo sapiens) (Q92731 whole entry, looked up): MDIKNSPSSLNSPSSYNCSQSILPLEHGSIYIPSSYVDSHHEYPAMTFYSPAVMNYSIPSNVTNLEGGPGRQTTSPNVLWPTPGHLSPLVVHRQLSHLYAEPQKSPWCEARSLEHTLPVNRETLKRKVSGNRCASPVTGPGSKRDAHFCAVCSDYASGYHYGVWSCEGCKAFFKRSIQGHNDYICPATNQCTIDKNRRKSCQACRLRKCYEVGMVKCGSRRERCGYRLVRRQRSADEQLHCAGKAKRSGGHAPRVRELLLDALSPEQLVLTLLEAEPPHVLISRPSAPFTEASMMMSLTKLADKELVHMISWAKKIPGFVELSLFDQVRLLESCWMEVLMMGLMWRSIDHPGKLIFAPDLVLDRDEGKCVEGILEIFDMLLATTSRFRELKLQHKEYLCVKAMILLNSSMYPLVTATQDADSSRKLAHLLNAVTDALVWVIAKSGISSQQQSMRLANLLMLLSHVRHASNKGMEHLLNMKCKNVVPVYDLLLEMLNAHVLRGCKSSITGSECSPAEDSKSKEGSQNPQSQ
Chain of Thyrotropin-releasing hormone receptor (Homo sapiens) (P34981 whole entry, looked up): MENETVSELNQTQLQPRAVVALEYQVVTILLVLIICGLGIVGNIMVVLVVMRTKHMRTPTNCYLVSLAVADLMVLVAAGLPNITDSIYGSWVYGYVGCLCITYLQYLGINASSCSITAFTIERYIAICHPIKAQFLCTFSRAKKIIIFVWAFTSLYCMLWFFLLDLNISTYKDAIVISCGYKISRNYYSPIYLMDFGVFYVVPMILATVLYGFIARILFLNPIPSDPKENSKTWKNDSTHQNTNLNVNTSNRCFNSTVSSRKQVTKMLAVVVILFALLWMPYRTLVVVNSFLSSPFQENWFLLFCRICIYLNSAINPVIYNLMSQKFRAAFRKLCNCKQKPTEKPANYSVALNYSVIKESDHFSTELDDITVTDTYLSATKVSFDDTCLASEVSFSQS
Chain of Progesterone receptor (Homo sapiens) (P06401 whole entry, looked up): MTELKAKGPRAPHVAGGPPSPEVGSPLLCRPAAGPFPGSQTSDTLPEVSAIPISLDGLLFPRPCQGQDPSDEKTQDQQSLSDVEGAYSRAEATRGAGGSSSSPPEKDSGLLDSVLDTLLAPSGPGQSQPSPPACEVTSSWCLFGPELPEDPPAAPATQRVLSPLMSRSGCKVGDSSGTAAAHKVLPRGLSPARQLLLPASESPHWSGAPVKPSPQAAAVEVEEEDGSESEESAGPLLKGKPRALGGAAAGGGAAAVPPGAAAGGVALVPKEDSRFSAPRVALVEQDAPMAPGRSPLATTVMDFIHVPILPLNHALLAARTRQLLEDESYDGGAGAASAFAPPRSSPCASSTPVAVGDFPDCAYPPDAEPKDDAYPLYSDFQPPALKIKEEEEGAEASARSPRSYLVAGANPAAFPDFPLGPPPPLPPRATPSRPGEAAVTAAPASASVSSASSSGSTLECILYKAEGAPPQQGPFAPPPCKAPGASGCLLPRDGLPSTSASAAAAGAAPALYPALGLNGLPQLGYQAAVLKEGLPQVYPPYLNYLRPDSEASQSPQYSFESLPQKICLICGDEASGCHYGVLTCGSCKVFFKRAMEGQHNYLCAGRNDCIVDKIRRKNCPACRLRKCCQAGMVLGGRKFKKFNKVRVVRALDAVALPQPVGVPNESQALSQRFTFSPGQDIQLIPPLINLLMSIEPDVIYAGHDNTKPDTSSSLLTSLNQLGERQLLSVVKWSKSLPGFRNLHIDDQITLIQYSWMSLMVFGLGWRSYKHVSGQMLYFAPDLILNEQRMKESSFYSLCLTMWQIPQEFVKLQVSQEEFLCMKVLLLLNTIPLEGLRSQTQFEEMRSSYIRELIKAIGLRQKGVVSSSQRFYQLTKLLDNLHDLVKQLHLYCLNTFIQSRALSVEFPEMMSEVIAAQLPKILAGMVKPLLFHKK
Chain of Estrogen receptor (Homo sapiens) (P03372 whole entry, looked up): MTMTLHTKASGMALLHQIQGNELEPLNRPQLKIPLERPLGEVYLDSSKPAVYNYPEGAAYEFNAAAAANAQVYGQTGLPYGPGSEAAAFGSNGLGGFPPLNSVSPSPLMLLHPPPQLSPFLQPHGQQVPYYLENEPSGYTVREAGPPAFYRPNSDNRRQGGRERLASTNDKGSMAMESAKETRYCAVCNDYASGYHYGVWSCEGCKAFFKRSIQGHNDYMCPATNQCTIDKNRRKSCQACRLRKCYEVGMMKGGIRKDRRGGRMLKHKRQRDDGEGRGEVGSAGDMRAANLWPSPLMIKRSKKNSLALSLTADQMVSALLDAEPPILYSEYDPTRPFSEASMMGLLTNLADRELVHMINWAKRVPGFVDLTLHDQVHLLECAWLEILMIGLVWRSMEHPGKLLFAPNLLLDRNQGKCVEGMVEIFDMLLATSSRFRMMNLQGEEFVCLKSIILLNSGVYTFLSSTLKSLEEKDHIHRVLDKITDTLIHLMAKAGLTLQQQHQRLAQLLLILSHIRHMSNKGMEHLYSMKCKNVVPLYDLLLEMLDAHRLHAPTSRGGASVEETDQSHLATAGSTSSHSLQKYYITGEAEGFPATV
Chain of Androgen receptor (Homo sapiens) (P10275 whole entry, looked up): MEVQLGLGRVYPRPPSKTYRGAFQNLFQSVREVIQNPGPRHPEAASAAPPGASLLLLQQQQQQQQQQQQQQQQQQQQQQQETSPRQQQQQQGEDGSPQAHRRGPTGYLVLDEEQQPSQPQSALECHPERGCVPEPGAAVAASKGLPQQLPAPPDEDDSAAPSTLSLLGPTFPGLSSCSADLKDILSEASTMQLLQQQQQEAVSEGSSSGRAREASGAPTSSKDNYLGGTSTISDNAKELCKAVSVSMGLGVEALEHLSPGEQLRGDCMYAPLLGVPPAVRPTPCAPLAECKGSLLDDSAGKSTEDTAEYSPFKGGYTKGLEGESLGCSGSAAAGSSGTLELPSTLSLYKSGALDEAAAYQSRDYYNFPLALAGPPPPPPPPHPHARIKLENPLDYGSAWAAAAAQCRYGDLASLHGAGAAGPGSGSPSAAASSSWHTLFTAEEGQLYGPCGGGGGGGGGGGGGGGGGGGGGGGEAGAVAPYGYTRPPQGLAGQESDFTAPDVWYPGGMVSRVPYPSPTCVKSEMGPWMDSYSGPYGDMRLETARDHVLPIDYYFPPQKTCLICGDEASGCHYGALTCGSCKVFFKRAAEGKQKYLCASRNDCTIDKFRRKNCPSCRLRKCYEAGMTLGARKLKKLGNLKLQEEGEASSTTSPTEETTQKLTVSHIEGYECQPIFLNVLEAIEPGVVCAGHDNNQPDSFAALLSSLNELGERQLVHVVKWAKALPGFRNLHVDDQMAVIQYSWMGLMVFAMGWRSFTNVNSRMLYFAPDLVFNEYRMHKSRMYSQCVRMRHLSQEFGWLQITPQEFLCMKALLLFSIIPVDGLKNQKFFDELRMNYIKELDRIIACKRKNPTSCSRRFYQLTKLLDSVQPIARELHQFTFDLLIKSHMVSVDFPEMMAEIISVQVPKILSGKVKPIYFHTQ

Nc1nc(=S)[nH][nH]1
inactive: Potency [1] | Potency [2] | Potency [3] | Potency [4] | Potency [5] | Potency [6] | Potency [7] | outcome [8] | Potency [9] | Potency [10] | Potency [11] | Potency [12] | Potency [13] | Potency [14] | Potency [15] | Potency [16] | outcome [17] | Potency [18]

ClCC(Br)CBr (stereo unspecified)
inactive: Potency [1] | Potency [2] | Potency [3] | Potency [4] | Potency [5] | Potency [6] | Potency [7] | Potency [19] | outcome [8] | Potency [9] | Potency [10] | Potency [11] | Potency [12] | Potency [13] | Potency [14] | Potency [15] | Potency [16] | outcome [17]

CCCN(CC1CC1)c1c([N+](=O)[O-])cc(C(F)(F)F)cc1[N+](=O)[O-]
inactive: Potency [1] | Potency [2] | Potency [3] | Potency [4] | Potency [5] | Potency [6] | Potency [7] | Potency [19] | outcome [8] | Potency [9] | Potency [10] | Potency [11] | Potency [13] | Potency [14] | Potency [15] | Potency [16] | outcome [17] | Potency [18]

COC(C)(C)CCC[C@H](C)C/C=C/C(C)=C/C(=O)OC(C)C
inactive: Potency [1] | Potency [2] | Potency [3] | Potency [4] | Potency [5] | Potency [6] | Potency [20] | Potency [7] | outcome [8] | Potency [9] | Potency [10] | Potency [11] | Potency [12] | Potency [13] | Potency [15] | Potency [16] | outcome [17] | Potency [18]

CC/C(=N\OC/C=C/Cl)C1=C(O)CC(C2CCOCC2)CC1=O (stereo unspecified)
inactive: Potency [1] | Potency [2] | Potency [3] | Potency [4] | Potency [5] | Potency [6] | Potency [7] | outcome [8] | Potency [9] | Potency [10] | Potency [11] | Potency [12] | Potency [13] | Potency [14] | Potency [15] | Potency [16] | outcome [17]

CCC(Br)(CC)C(=O)NC(N)=O
inactive: Potency [1] | Potency [2] | Potency [3] | Potency [4] | Potency [5] | Potency [6] | Potency [7] | outcome [8] | Potency [9] | Potency [10] | Potency [11] | Potency [12] | Potency [13] | Potency [15] | Potency [16] | outcome [17] | Potency [18]

C#CCOC(C(=O)OCCN(C)C)(c1ccccc1)c1ccccc1
inactive: Potency [1] | Potency [2] | Potency [3] | Potency [4] | Potency [5] | Potency [6] | Potency [7] | outcome [8] | Potency [9] | Potency [10] | Potency [11] | Potency [12] | Potency [13] | Potency [14] | Potency [15] | Potency [16] | outcome [17]

NCC(CC(=O)O)c1ccc(Cl)cc1 (stereo unspecified)
inactive: activity change [1] -1.29% [at 0.349 µM, hits give high values] | activity change, negative = inhibition [2] 38.7% [at 0.349 µM] | activation [3] -2.59% [at 0.348 µM] | activity, negative = inhibition [4] 0.814% [at 0.349 µM] | activity change, negative = cytotoxicity [5] 0.676% [at 0.35 µM] | activity change, negative = cytotoxicity [6] 4.02% [at 0.349 µM] | activity change, negative = cytotoxicity [7] 5.5% [at 0.349 µM] | cAMP activity change [8] 0.519% [at 0.349 µM] | activity change, negative = inhibition [9] 2.95% [at 0.349 µM] | activity change, negative = cytotoxicity [10] 7.95% [at 0.349 µM] | activation [11] 1.24% [at 0.349 µM] | activity change, negative = inhibition [12] 7.47% [at 0.348 µM] | activity change, negative = cytotoxicity [13] -8.73% [at 0.348 µM] | activity change, negative = cytotoxicity [14] 0.204% [at 0.349 µM] | viability change, negative = cytotoxic [15] 2.11% [at 0.29 µM] | activity change, negative = cytotoxicity [16] -5.36% [at 0.29 µM] | activation [17] -0.421% [at 0.29 µM] | activity, negative = inhibition [18] 7.63% [at 0.194 µM]

From PubChem BioAssay (Tox21)
